Source: PubChem BioAssay (NCI)
Several values for one entry are separate records, joined by “and”; a condition that tells them apart may be missing. Equal values may be shown once. This is part of a sample that, as a whole, favours compounds with a hit. Of some 79,000 tested, about 15% had one in any assay. Activity calls are given as the source filed them. No stated cut-off is given here; in the data, active means growth inhibition above about 70%; inactive means the rest.

test: NCI Yeast Anticancer Drug Screen. Data for the rad50 strain (AID 155);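 further: 0% = growth of vehicle-only cultures of the same strain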; details: S. cerevisiae rad50 strain growth inhibition; at 5.0 µM (retest, dose inferred, filed as 0.5); active compounds read high
Experimental: Growth inhibition of yeast strains with defined genetic alterations is measured as a screen for potential anti-cancer activity. Selected strains with alterations in DNA damage repair or cell cycle control were exposed to compounds and growth inhibition was measured relative to vehicle treated controls. The strain used in this assay is rad50

With `O=Cc1ccc(-c2ccc(-c3ccc(CO)s3)o2)s1` as the compound, how does the growth inhibition read?
The growth inhibition was 20% (inactive).

With `CCCCCCCCCC(=O)CCCCCCCCC` as the compound, how does the growth inhibition read?
The growth inhibition was 48% (inactive).

Which growth inhibition does the source give for `CCCCCCCCCCCC1=NCCCN1CCCC` here?
Its growth inhibition is 10% (inactive).

Which growth inhibition does the source give for `Cc1ccccc1N=C(N)Nc1ccccc1C` (tested in a mixture with another compound) here?
Its growth inhibition is 0% (inactive).

Which growth inhibition does the source give for `Cc1ccc(N2C(=O)C=CC2=O)cc1` here?
The growth inhibition was 95% (active).

Which growth inhibition does the source give for `CC1=CC(=NC(=O)CBr)C=C/C1=N\S(=O)(=O)c1ccccc1` here?
Its growth inhibition is 65% (inactive).

Which growth inhibition does the source give for `CCC(C)(CC)c1ccc(O)cc1` here?
The growth inhibition was 14% (inactive).

With `COCc1c(C#N)c(Cl)nc(C)c1[N+](=O)[O-]` as the compound, how does the growth inhibition read?
The growth inhibition was 14% (inactive).

For `CCN1CCCC(Nc2cc(C)nc(/N=C(/N)Nc3ccc(Cl)c(Cl)c3)n2)C1` (stereo not given), which growth inhibition is on record?
Its growth inhibition is 48% (inactive).

With `CCCCC(CC)CNC(=O)/C=C\C(=O)O` (stereo not given) as the compound, how does the growth inhibition read?
Its growth inhibition is 15% (inactive).

Which growth inhibition does the source give for `CC1(C)N=c2cc3c(cc2N1c1ccc(Cl)cc1)=Nc1ccccc1N3c1ccc(Cl)cc1` here?
The growth inhibition was 17% (inactive).

For `Cc1cc(C)c([I+]c2c(C)cc(C)cc2C)c(C)c1`, which growth inhibition is on record?
The growth inhibition was 10% (inactive).

same assay, conditions: S. cerevisiae rad50 strain growth inhibition; at 50.0 µM (retest, dose inferred, filed as 5.0); active compounds read high

For `O=Cc1ccc(-c2ccc(-c3ccc(CO)s3)o2)s1`, which growth inhibition is on record?
The growth inhibition was 62% (inactive).

With `CCCCCCCCCC(=O)CCCCCCCCC` as the compound, how does the growth inhibition read?
Its growth inhibition is 7% (inactive).

With `CCCCCCCCCCCC1=NCCCN1CCCC` as the compound, how does the growth inhibition read?
Its growth inhibition is 99% (active).

With `Cc1ccccc1N=C(N)Nc1ccccc1C` (tested in a mixture with another compound) as the compound, how does the growth inhibition read?
The growth inhibition was 15% (inactive).

Which growth inhibition does the source give for `Cc1ccc(N2C(=O)C=CC2=O)cc1` here?
The growth inhibition was 99% (active).

With `CC1=CC(=NC(=O)CBr)C=C/C1=N\S(=O)(=O)c1ccccc1` as the compound, how does the growth inhibition read?
Its growth inhibition is 99% (active).

Which growth inhibition does the source give for `CCC(C)(CC)c1ccc(O)cc1` here?
Its growth inhibition is 78% (active).

For `COCc1c(C#N)c(Cl)nc(C)c1[N+](=O)[O-]`, which growth inhibition is on record?
Its growth inhibition is 76% (active).

With `CCN1CCCC(Nc2cc(C)nc(/N=C(/N)Nc3ccc(Cl)c(Cl)c3)n2)C1` (stereo not given) as the compound, how does the growth inhibition read?
Its growth inhibition is 96% (active).

Which growth inhibition does the source give for `CCCCC(CC)CNC(=O)/C=C\C(=O)O` (stereo not given) here?
Its growth inhibition is 85% (active).

With `CC1(C)N=c2cc3c(cc2N1c1ccc(Cl)cc1)=Nc1ccccc1N3c1ccc(Cl)cc1` as the compound, how does the growth inhibition read?
Its growth inhibition is -4% (inactive).

For `Cc1cc(C)c([I+]c2c(C)cc(C)cc2C)c(C)c1`, which growth inhibition is on record?
The growth inhibition was 95% (active).

same assay, conditions: S. cerevisiae rad50 strain growth inhibition; at 50.0 µM; active compounds read high

Which growth inhibition does the source give for `O=C1CC(=P(c2ccccc2)(c2ccccc2)c2ccccc2)C(=O)N1c1ccccc1` here?
Its growth inhibition is -24.2% (inactive) and 22.2% (inactive).

Which growth inhibition does the source give for `O=Cc1ccc(-c2ccc(-c3ccc(CO)s3)o2)s1` here?
The growth inhibition was 17.2% (inactive).

Which growth inhibition does the source give for `COC(=O)c1cccc2c[n+]3c(cc12)-c1[nH]c2cc(OC)ccc2c1CC3` here?
Its growth inhibition is 4.55% (inactive) and 53% (inactive).

With `CCCCCC(Br)C(Br)CC(Br)C(Br)CCCCCCCC(=O)c1ccc2ccccc2c1O` (stereo not given) as the compound, how does the growth inhibition read?
Its growth inhibition is 2.8% (inactive) and 22.1% (inactive).

Which growth inhibition does the source give for `CCCCCCCCCCCC1=NCCCN1CCCC` here?
The growth inhibition was 88.3% (active).

Which growth inhibition does the source give for `Cc1ccccc1N=C(N)Nc1ccccc1C` (tested in a mixture with another compound) here?
The growth inhibition was 12.9% (inactive).

For `CC(=O)O[C@H]1C(=O)[C@@]2(C)C(C(OC(=O)c3ccccc3)[C@]3(O)CC(OC(=O)[C@H](OC(=O)CCC(=O)O)C(NC(=O)c4ccccc4)c4ccccc4)C(C)=C1C3(C)C)C1(OC(C)=O)COC1C[C@@H]2O` (stereo not given in full), which growth inhibition is on record?
The growth inhibition was 12.9% (inactive) and 26.6% (inactive).

With `COc1cc2c(c(OC)c1OC)-c1ccc(OC)c(=O)cc1C([N+](C)(C)C)CC2` (stereo not given) as the compound, how does the growth inhibition read?
The growth inhibition was 21.2% (inactive) and -13.3% (inactive).

For `Cc1ccc(N2C(=O)C=CC2=O)cc1`, which growth inhibition is on record?
Its growth inhibition is 99.3% (active).

For `CC1=CC(=NC(=O)CBr)C=C/C1=N\S(=O)(=O)c1ccccc1`, which growth inhibition is on record?
The growth inhibition was 56.5% (inactive).

With `CC(=O)OC1COC(N2CCc3ccccc32)C(OC(C)=O)C1OC(C)=O` (stereo not given) as the compound, how does the growth inhibition read?
The growth inhibition was -16.2% (inactive) and -19% (inactive).

For `CCN1CCCC(Nc2cc(C)nc(/N=C(/N)Nc3ccc(Cl)c(Cl)c3)n2)C1` (stereo not given), which growth inhibition is on record?
The growth inhibition was 90% (active).

Which growth inhibition does the source give for `C=C1C(=O)OC2C1CCC(C)C1CCC(=O)OC12C` (stereo not given) here?
Its growth inhibition is 50.9% (inactive) and -7.2% (inactive).

For `O=C(O)/C=C(\F)C(=O)O`, which growth inhibition is on record?
The growth inhibition was -9.8% (inactive) and 14.7% (inactive).

Which growth inhibition does the source give for `CC1(C)N=c2cc3c(cc2N1c1ccc(Cl)cc1)=Nc1ccccc1N3c1ccc(Cl)cc1` here?
The growth inhibition was 96.1% (active).

For `Cc1cc(C)c([I+]c2c(C)cc(C)cc2C)c(C)c1`, which growth inhibition is on record?
The growth inhibition was 57.8% (inactive).
